# Results taken from PubChem BioAssay AID2158 (National Center for Advancing Translational Sciences (NCATS), 2009).
# Where “and” joins values, the source holds several entries; their conditions need not be identical. Equal entries are not always repeated. Results filed as inconclusive are left out. Unmarked numbers belong to inactive results. Calls of active or inactive are those of the source. Calls come from the whole dose curve; as a rule, active = well fitted inhibition curve with a large enough effect; inconclusive = small, poorly fitted or top-dose-only effect; inactive = no such curve, though single readings can be large or run the other way.
# Target: Cruzipain (Trypanosoma cruzi) (UniProt P25779)
# Assay: Confirmation qHTS Assay for Inhibitors of Cruzain; note: nearly all actives have a fitted effect of over 40% in size;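 for activity change, negative = inhibition: plate controls were uninhibited enzyme control for no effect and buffer wells lacking enzyme for full effect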
# Settings: purified cruzain, Z-FR-AMC fluorescence, 0.01% Triton
# Summary of the method: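 Purified cruzain, 1.5 nM, pre-incubated 15 min at room temperature with compound in 100 mM sodium acetate pH 5.5, 5 mM DTT, 0.01% Triton X-100. Then 2 uM Z-FR-AMC added; AMC fluorescence (ex 360/em 450 nm) increase over 60 s gave reaction progress.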
# Potency is the fitted concentration of half-maximal effect.
# Sequence of Cruzipain (Trypanosoma cruzi) (P25779 123-467 limits assumed): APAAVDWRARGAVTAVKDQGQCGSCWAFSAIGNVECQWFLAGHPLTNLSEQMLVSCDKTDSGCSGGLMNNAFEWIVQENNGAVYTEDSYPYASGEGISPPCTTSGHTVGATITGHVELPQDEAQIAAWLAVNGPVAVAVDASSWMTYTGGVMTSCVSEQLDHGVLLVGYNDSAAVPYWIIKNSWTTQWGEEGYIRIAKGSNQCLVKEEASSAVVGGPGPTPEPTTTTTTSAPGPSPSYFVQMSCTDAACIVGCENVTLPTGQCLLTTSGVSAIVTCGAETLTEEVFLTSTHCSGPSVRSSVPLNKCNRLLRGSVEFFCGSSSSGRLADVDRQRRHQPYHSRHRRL
Compound,Potency,"activity change, negative = inhibition [%]"
Cc1cc(=O)oc2cc(OCC(=O)N3CCOCC3)ccc12,8.91 µM (active),
N#Cc1c(NC(=O)CSc2ncnc3c2cnn3-c2ccccc2Cl)sc2c1CCCC2,,-1.46
Cc1ccccc1-c1nc2c(=O)n(C)c(=O)nc-2n(C)n1,0.891 µM (active),
O=C(NCc1ccco1)c1ccc2nc3sc4c(c3c(=O)n2c1)CCCC4,28.2 µM (active),
Cc1ccc2[nH]c(=O)c(CN(Cc3ccco3)Cc3nnnn3Cc3ccccc3)cc2c1,,-13.8
O=C(Nc1ccccc1)c1ccc2nc(-c3ccco3)c(-c3ccco3)nc2c1,7.94 µM (active),
COc1cc(C(=O)COC(=O)CNC(=O)C2CCCCC2)cc(OC)c1OC,7.94 µM (active),
CCOc1ccc(CN2C(=O)c3ccccc3Sc3ccc(C(=O)NCc4ccc(C)cc4)cc32)cc1,,0.925
CC(C)CNc1nc(C#N)nc(Nc2ccccc2)n1,0.891 µM (active),
CCN(CC)c1nc(C#N)nc(N(CC)CC)n1,17.8 µM (active) and 14.1 µM (active),
Cc1oc(=O)c(NC(=O)c2cccc(Cl)c2)cc1C(=O)c1ccccc1,,-24.6
O=C(NCCc1nc2ccccc2n1CCCOc1ccccc1)C1CCCCC1,2.24 µM (active),
O=C(CNC(=O)c1cccc(Cl)c1)OC(C(=O)Nc1cc(C(F)(F)F)ccc1Cl)c1ccccc1 (stereo not drawn),12.6 µM (active),
O=[S+]([O-])(/C=C/c1nc(Nc2cc(F)cc(F)c2)c2ncn(CC(F)F)c2n1)c1ccccc1,,-11.8
O=C(NCCCO)c1ccc2nc(-c3ccco3)c(-c3ccco3)nc2c1,12.6 µM (active),
O=C(CNC(=O)c1ccccc1Cl)OC(C(=O)Nc1cc(C(F)(F)F)ccc1Cl)c1ccccc1 (stereo not drawn),8.91 µM (active),
Cc1ccccc1OCCCCn1c(CCNC(=O)C2CCCCC2)nc2ccccc21,0.562 µM (active),
CC(=O)OC1(C(F)(F)F)Oc2ccccc2NC1=O (stereo not drawn),2.82 µM (active),
N#Cc1nc(Nc2cccc([N+](=O)[O-])c2)nc(NC2CCCC2)n1,0.0631 µM (active),

Compound,Potency,"activity change, negative = inhibition [%]"
Cc1cccc(C)c1OCCCn1c(CCNC(=O)C2CCCCC2)nc2ccccc21,1.26 µM (active) and 1.58 µM (active),
CC(C)CC(OC(=O)CNC(=O)c1ccccc1)C(=O)Nc1cc(C(F)(F)F)ccc1Cl (stereo not drawn),7.94 µM (active),
CCCN(CCC)c1nc(C#N)nc(N(CCC)CCC)n1,3.55 µM (active),
Cc1ccc(S(=O)(=O)NC(N)=NCCC[C@@H](NC(=O)CNC(=O)c2ccccc2)C(=O)Nc2cc(C(F)(F)F)ccc2Cl)cc1,,-20
COc1cc(-c2nn3c(-c4cc(-c5ccccc5)n[nH]4)nnc3s2)cc(OC)c1OC,,-7.01
CCC(C)[C@@H](NC(=O)OC(C)(C)C)c1nnc(S(=O)(=O)Cc2cccc(C)c2)o1 (stereo partly drawn),14.1 µM (active),
CCCCNc1nc(C#N)nc(Nc2ccccc2)n1,0.891 µM (active),
Cc1cc(NC(=O)Cc2cccs2)no1,,-19.2
CC(C)CC(O)C(=O)Nc1cc(C(F)(F)F)ccc1Cl (stereo not drawn),,-12
COC(=O)Cn1c(=NC(=O)c2ccc(Cl)s2)sc2cc(C)ccc21,,-20
CCC(C)c1ccccc1OCCn1c(CCNC(=O)C2CCCCC2)nc2ccccc21 (stereo not drawn),10 µM (active),
CCNc1nc(C#N)nc2c1ncn2-c1cc(F)cc(F)c1,0.224 µM (active),
COc1ccc(NC(=O)C(OC(=O)CNC(=O)c2ccccc2)c2ccccc2)cc1Cl (stereo not drawn),12.6 µM (active),
O=C(Cc1ccccc1)NCC(=O)OCC(=O)c1ccc2ccccc2c1,,-9.73
COc1ccc(OC)c(NC(=O)C(OC(=O)CNC(=O)c2ccccc2)c2ccccc2)c1 (stereo not drawn),11.2 µM (active),
CCNc1nc(C#N)nc(N2CCOCC2)n1,10 µM (active),
CC(=O)c1nnn(-c2nc(C#N)nc(N3CCOCC3)n2)c1C,,4.76
O=C(NCCc1nc2ccccc2n1CCCCOc1ccccc1)C1CCCCC1,0.562 µM (active),
Cc1nc2cc(-c3ccccc3)nn2c(C)c1CCC(=O)N1CCN(c2ccccc2)CC1,,-13
